# Sampled rows, rich in hits. Any-hit rate of the full collection: about 12%.
# Cycloheximide cs: Cycloheximide Counterscreen for Small Molecule Inhibitors of Shiga Toxin; cell reporter, cycloheximide protein synthesis inhibition counterscreen; max response, %; hit rate 12% among 300,000; AID 2314, 2010; in the data active means max response mostly above about 13%, no sharp cut-off; inactive means mostly below about 14%; further: read at 38.3 µM for the half of the compounds with a filed dose; 0% is about no effect
# SARS PLpro yeast: qHTS of Yeast-based Assay for SARS-CoV PLP | S. cerevisiae expressing SARS-CoV PLpro, growth rescue | Potency, µM (top dose mostly 32.9 µM), without a hit: at the top dose activity, positive = growth rescue, actives largely listed as activators | hit rate 0.19% among 330,000; further: potency means the concentration at half of the fitted maximal effect; 0% is about no effect; nearly all actives have a fitted effect of over 55% in size
# Shiga inhibitor: A qHTS for Small Molecule Inhibitors of Shiga Toxin | inhibition, % at 38.7 µM | Vero cells, Shiga toxin protein synthesis inhibition reporter | hit rate 9.2% among 290,000; in the data active means inhibition mostly above about 28%, no sharp cut-off; inactive means mostly below about 43%; further: 0% is about no effect
# NS1 inh: qHTS Assay for Inhibitors of Influenza NS1 Protein Function; Potency, µM (doses to about 46.1 µM), for the others: top-dose activity, positive = more growth; AID 2326, 2010; hit rate 0.4% among 270,000; further: potency means the concentration at half of the fitted maximal effect; actives are rising curves; nearly all actives have a fitted effect of over 50% in size
#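 Recovery from NS1-induced slow growth read by OD600 in budding yeast switched to galactose assay medium (pH 6.0, -URA) at 1:100 dilution. Compound 23 nl per well; the matching strain lacking NS1 serves as control.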
# The depositor's hits bear a star; u = inconclusive; x = not tested or not shown; + = active, no number; [ ] = remark or other dose. Unless noted, the call rests on the fitted dose curve.
SMILES,Cycloheximide cs,SARS PLpro yeast,Shiga inhibitor,NS1 inh
NC(=S)N/N=C/c1ncc(C(F)(F)F)cc1Cl,-0.4,9.3%,10.9,-38.7%
COC(=O)/C(=C1/Oc2ccc(C)cc2S1)C(F)(F)F,24.5*,2.4%,56.5*,1.2%
CN(C)/C=C/C(=O)c1cccc(Oc2ncccn2)c1,2.1,0.6%,-6.3,1.1%
COc1cc([N+](=O)[O-])cc(/C=N/NC(=O)CC#N)c1O,1.1,7.08µM*,-3.5,x
CCCCN(C(=O)c1[nH]c(C)c(C(=O)OCC)c1C)c1c(N)n(CCCC)c(=O)[nH]c1=O,x,-0.7%,x,x
Cc1cc(C)cc(OCc2nnc(SCC(=O)N3CCCCC3)o2)c1,-1.2,2.0%,-4.2,1.6%
CC1=C(CC/C(C)=N/NC(N)=S)C(C)(C)CCC1,1.5,14.1µM*,6.9,-9.0%
Fc1ccc(CNc2ncnc3c2cnn3-c2ccccc2)cc1,16.7,x,21.9,-20.1%
O=C(NCCSc1ccccc1)c1ccccc1,31.2*,-7.2%,114.3*,-50.0%
O=C(NCCCO)c1ccc(CSc2nc3ccccc3[nH]2)cc1,10.7*,0.4%,31.1,1.3%
COc1ccc(/C=N/Nc2ccc(C(=O)O)cc2)cc1OC,27.4*,2.4%,43.1,11.1%
CC/C(=C\C(=O)c1cccnc1)Nc1ccc(C)c(C)c1,17.0*,-1.2%,51.6*,-85.7%
CCOc1ccc(NC(=O)NNC(=O)C(C)Oc2ccccc2OC)cc1 (centres undefined),9.0,-0.6%,-5.5,4.0%
CCCc1nn(C)c(C(=O)Nc2cccc3ccccc23)c1Cl,12.3,19.8%,35.5*,3.6%
O=[N+]([O-])c1ccccc1/C=N/Nc1nccnc1Cl,49.5*,-7.6%,124.0*,-7.8%
O=C(Nc1nnc(C2CC2)s1)C1Cc2ccccc2CN1C(=O)c1ccco1 (centres undefined),22.9*,0.8%,39.4*,x
CCCCNC(=O)COC(=O)c1ccccc1F,10.4,-0.3%,5.4,0.0%
O=C(N/N=C/c1c(O)n(-c2ccccc2)c(=O)[nH]c1=O)c1ccncc1,7.6,-10.2%,19.4,17.6%
COc1ccccc1CN(C)C(=O)CN1CCN(C(=O)c2cccs2)CC1,x,0.4%,x,x
COc1ccc(OC)c(S(=O)(=O)Nc2cc3c4c(c2)C(C)C(=O)N4CCC3)c1 (centres undefined),x,-5.1%,x,x
CCOC(=O)c1ccc(N/C=C2/CCCC(C)C2=O)cc1 (centres undefined),57.3*,-7.5%,51.9*,-6.7%
Cc1ccc(SCC(=O)Nc2nnc(C(C)(C)C)s2)cc1,-0.4,0.7%,x,1.2%
CN(C)c1cccc(C(=O)NCCCSc2ccccc2)c1,36.8*,14.2%,46.8*,0.1%
Cc1ccnc(NS(=O)(=O)c2ccc(NS(=O)(=O)Cc3ccccc3)cc2)n1,-5.4,-7.0%,-17.0,6.8%
Cn1cccc1C(=O)Nc1nc(-c2ccccn2)cs1,51.1*,-38.9%,83.5*,-109.5%
SMILES,Cycloheximide cs,SARS PLpro yeast,Shiga inhibitor,NS1 inh
Nc1ccc(NC(=O)NC2CCCCC2)cc1,38.5*,11.7%,61.2*,0.3%
Cc1cccc(N2CCN(C(=O)Cc3ccccc3[N+](=O)[O-])CC2)c1C,26.9*,-5.7%,24.3,-22.5%
CC1CCN(C(=O)c2ccc(CS(=O)(=O)Cc3ccccc3)cc2)CC1,1.6,-3.7%,-10.5,3.0%
Cc1ccc(OCC(O)CNCc2ccc(F)cc2)cc1 (centres undefined),3.0,-2.5%,-2.1,u
S=C(Nc1ccc(Br)cc1Cl)Nn1cnnc1,0.9,-2.4%,-8.3,-65.2%
COc1ccc(CC(=O)n2nc(-c3ccc(Cl)cc3)nc2NCc2ccco2)cc1,22.5*,3.1%,62.9,-5.7%
Cc1cccc(-n2ncc3c(NCc4cccs4)ncnc32)c1,22.6*,-11.1%,114.4*,-48.9%
CN(C)S(=O)(=O)c1ccc2c(c1)Cc1cc(S(=O)(=O)N(C)C)ccc1-2,6.9,-2.5%,-4.3,3.9%
COc1ccc(-n2ccnc2SCC(=O)NCc2ccc(F)cc2)c(OC)c1,10.8,5.4%,-12.3,x
COc1cccc2cc(C(=O)NCc3ccccn3)c(=O)oc12,23.0*,-4.7%,37.6,-3.4%
Cc1cc(Nc2ccc3c(c2)OCCO3)c2ccccc2n1,11.9,-12.8%,14.9,-8.2%
NNC(=O)Cn1c(-c2ccccn2)nc2ccccc21,10.8,-0.6%,7.7,3.7%
COC(=O)C1C(=O)C=C(Nc2ccc(F)cc2F)CC1c1ccc(OC)cc1 (centres undefined),21.2,8.5%,20.6,-16.6%
Cc1cccc(NCc2cccc3ccccc23)n1,41.1*,-2.6%,54.4,-17.8%
Nc1nnc(SCCCC(=O)c2ccc(F)cc2)s1,32.9*,-23.2%,+,-5.0%
O=C1OCC(CO)(CO)N=C1NNc1ccccc1[N+](=O)[O-],42.8*,-5.2%,57.8*,-33.6%
Clc1ccccc1Cn1nnc(-c2ccccc2)n1,52.6*,-0.4%,105.0*,5.4%
CCC(C)c1ccc(NC(=O)c2c([N+](=O)[O-])cnn2CC)cc1 (centres undefined),19.5*,-16.1%,44.1,-46.6%
COc1ccc(/C=C/c2nnc(NC(=O)CSc3ccc(C)cc3)s2)cc1,15.1*,3.4%,94.0*,-35.5%
Cc1[nH]c2ccc(C(=O)Nc3ccncc3)cc2c1C,22.6*,-1.6%,49.8*,1.5%
O=C(OCC(=O)N1CCCc2ccccc21)c1ccccc1NCCO,x,0.7%,x,x
Cc1ccccc1Nc1nc(N)nc(CCl)n1,34.3*,0.4%,51.8*,1.3%
c1coc(-c2nc3cc4ccccc4cc3nc2-c2ccco2)c1,25.5*,x,66.2*,x
Cn1c(CN2CCCCC2)nc2cc([N+](=O)[O-])ccc21,4.4,0.2%,20.2,x
CN(C)S(=O)(=O)c1cccc(NC(=O)COC(=O)/C=C/c2ccc([N+](=O)[O-])cc2)c1,6.8,-0.5%,15.5,x
SMILES,Cycloheximide cs,SARS PLpro yeast,Shiga inhibitor,NS1 inh
O=C(Nc1ccc(NC(=O)c2cc3ccccc3o2)cc1)c1ccc2c(c1)OCCO2,12.4,0.2%,7.7,x
C/C(=N/NC(=O)c1cccs1)c1cccc(NC(=O)C2CC2)c1,38.5*,4.8%,95.4*,-5.3%
CC(C)(C)[C@H]1C=C(C(N)=O)O[C@@H](OCCCCO)C1,-2.7,1.3%,1.9,9.1%
Cc1ccccc1-n1c(O)c(/C=N/NC(=O)c2ccccc2O)c(=O)[nH]c1=S,46.5*,10.9%,76.0*,3.3%
CN(C)S(=O)(=O)c1cccc(NC(=S)NC2CCCCC2)c1,-0.9,0.9%,-11.1,x
O=C1O/C(=C/c2ccccc2)c2ccccc21,65.1*,-23.8%,+,-27.4%
O=C(COc1ccccc1Cl)Nc1ccc(NC(=O)c2ccco2)cc1,-3.0,10.3%,-4.3,-18.1%
Cc1ccc(C(=O)Nc2nc(-c3ccccn3)cs2)s1,x,-26.4%,x,x
COC(=O)c1ccc(CSc2nc3c(cnn3-c3ccc(C)cc3)c(=O)[nH]2)o1,-4.3,-15.8%,-3.7,9.7%
COC(=O)C1CCN(C(=O)COC(=O)c2cc(-c3cccs3)nn2-c2ccccc2)CC1,x,-12.0%,x,x
CCCCCC(=O)NC(Cc1ccc(OC)c([N+](=O)[O-])c1)C(=O)O (centres undefined),3.9,3.3%,36.8,x
CC(=O)c1ccc(OC(C)C)c(Cc2c(O)nc(N)[nH]c2=O)c1,-1.3,12.0%,-13.4,13.7%
O=C(c1cc(COc2ccc(F)cc2F)on1)N1CCN(C(=O)c2ccco2)CC1,8.3,1.0%,-5.2,-15.1%
CCN(CC)S(=O)(=O)c1ccc(C(=O)C(C#N)c2ccccn2)cc1 (centres undefined),-1.2,0.3%,18.7,-3.5%
O=C(Nc1ccccc1C(F)(F)F)NC1CCCCCCC1,15.6,-5.7%,25.8,-11.9%

# Screens (PubChem BioAssay)
